HT1080-NT tox: kills 2HG-producing HT-1080-NT fibrosarcoma cells. HT-1080-NT fibrosarcoma viability, CellTiter-Glo ATP luminescence, 48 h. Potency, µM (titrated, usually from 46.1 µM), without a hit: at the highest dose activity, negative = less viability, actives largely listed as cytotoxic. hit rate 1.6% among 360,000;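 note: NT is the 2HG producing partner of a matched IDH1 knockdown line; potency is the fitted concentration of half-maximal effect; 0% = DMSO-treated cells and -100% = media-only wells without cells; nearly all actives have a fitted effect of over 55% in size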
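Luminescent CellTiter-Glo readout after 48 hours of compound exposure at 37 degrees C defined viability of HT-1080-NT cells. Activity was normalized to DMSO wells and cell-free media wells; concentration-response curves were fitted and assigned curve classes.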
TDP1 cell CPT: growth inhibition of DT40 Tdp1-/-;hTDP1 cells with camptothecin (screen for TDP1 inhibitors); chicken DT40 Tdp1-/-;hTDP1 cells + 20 nM CPT, ATP luminescence, 48 h; Potency, µM (top dose mostly 46.2 µM), for inactives: at the highest dose activity change, negative = growth inhibition, hits mostly inhibitors; hit rate 12% among 420,000; note: potency is the fitted concentration of half-maximal effect; nearly all actives have a fitted effect of over 55% in size
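Chicken DT40 Tdp1-/- cells stably complemented with human TDP1 were seeded at 400 cells/well in medium containing 20 nM camptothecin, exposed to pin-transferred compounds, and grown at 37 °C for at least 48 hr. Viability was read as ATP luminescence.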
DT40 TDP1 no CPT: qHTS for Inhibitors of human tyrosyl-DNA phosphodiesterase 1 (TDP1): qHTS in cells in absence of CPT. DT40 Tdp1-/- hTDP1 cells, no CPT, ATP luminescence, 48 h. Potency, µM (series often up to 46.2 µM), without a hit: top-dose activity change, negative = growth inhibition, usual class: inhibitors. hit rate 15% among 420,000; note: potency is the fitted concentration of half-maximal effect; nearly all actives have a fitted effect of over 55% in size
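Growth kinetics read by CellTiter-Glo luminescence after ≥48 hr at 37 °C. Cells: DT40 Tdp1-/- stably carrying human TDP1, 400 per well, compound exposure in the absence of CPT (DMSO vehicle).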
HT1080 IDH1KD tx: toxicity to HT-1080 IDH1 knockdown cells (counter line). HT-1080 IDH1 knockdown viability, ATP luminescence, 48 h. hit rate 2% among 360,000. Potency, µM (doses to about 46.1 µM), for inactives: at the top dose activity, negative = toxicity, actives largely listed as cytotoxic;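 note: potency is the fitted concentration of half-maximal effect; 0% = DMSO wells and -100% = cell-free medium wells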
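Viability of IDH1-knockdown HT-1080 fibrosarcoma cells was assessed by CellTiter-Glo after 48 h at 37 °C with titrated compound; concentration-effect curves were classified by fit quality and response size.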
IL1B secr inh: inflammasome signaling inhibition, IL-1 beta readout; THP-1 LPS/ATP IL-1B secretion, AlphaLISA, 16 h; stronger effect = lower value; activity change, % at 57.5 µM; hit rate 4.7% among 360,000; in the data active = activity change below about -50%; inconclusive = mostly about -30% to -49%
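Secreted IL-1B measured by AlphaLISA bead assay after 16 h compound exposure of THP-1 cells; compounds (final up to 57.5 uM) added 1 h before LPS (250 ng/mL) and ATP (1.25 mM) stimulation; lower signal means less secretion.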
Numbers without * were called inactive; [ ] = remark or other dose. An excerpt weighted towards active compounds, which were near 19% of everything screened. Unless noted, calls come from the whole dose curve; as a rule, active = well fitted curve in the direction sought with a large enough effect; inconclusive = small, poorly fitted or top-dose-only effect, or another doubt; inactive = no such curve, though single readings can be large; an effect the other way counts as inactive or inconclusive. Unless noted, % is set by controls: 0 for no effect and ±100 for the full control effect.

What do the screens show for `COc1cccc(C(=O)NCCSc2c(-c3ccc(F)cc3)[nH]c3ccccc23)c1OC`?
TDP1 cell CPT: 16.4µM*; DT40 TDP1 no CPT: 13µM*

How did CCc1ccc(C(=O)c2cnc3ccc(C)cc3c2S(=O)(=O)c2ccc(OC)cc2)cc1 do in these assays?
TDP1 cell CPT: 23.1µM*; DT40 TDP1 no CPT: 18.4µM*

Results for Cc1ccnc(Nc2nc(-c3ccc(O)cc3)cs2)c1 ?
HT1080-NT tox: -18.3%; TDP1 cell CPT: 0.7%; DT40 TDP1 no CPT: -27.1%; HT1080 IDH1KD tx: -28.2%; IL1B secr inh: -21.4

How did CCCCCC(=O)N[C@@H](c1ccccc1)[C@@H](O)C(=O)O[C@H]1C[C@@]2(O)[C@@H](OC(=O)c3ccccc3)C3[C@](C)(C(=O)[C@H](OC(C)=O)C(=C1C)C2(C)C)[C@@H](O)C[C@H]1OC[C@@]31OC(C)=O (some centres undefined) do in these assays?
HT1080-NT tox: inconclusive; TDP1 cell CPT: 0.116µM*; DT40 TDP1 no CPT: 0.103µM*; HT1080 IDH1KD tx: 0.0058µM*; IL1B secr inh: -1.5

Results for CCc1ccc(OCC(=O)N/N=C(\C)c2ccc3c(c2)OCCO3)cc1 ?
HT1080-NT tox: 2.6%; TDP1 cell CPT: 2.6%; DT40 TDP1 no CPT: -6.3%; HT1080 IDH1KD tx: 5.6%; IL1B secr inh: 11.9

How did Cc1nc2ccc(C(=O)NCC3CCC4(CCN(Cc5cccnc5)CC4)O3)cc2nc1C (centres undefined) do in these assays?
TDP1 cell CPT: -6.3%[9.04 µM]; DT40 TDP1 no CPT: -25.8%

Results for CCCN(Cc1ccccc1)C(=S)Nc1ccc(OCC)cc1 ?
HT1080-NT tox: -23.7%; TDP1 cell CPT: inconclusive; DT40 TDP1 no CPT: 18.4µM*; HT1080 IDH1KD tx: -12.6%; IL1B secr inh: -58.5*

Results for CCOc1ccc(CNC(=O)CN2N=C(c3ccccc3)CCC2=O)cc1OC ?
TDP1 cell CPT: -5.4%; DT40 TDP1 no CPT: -1.3%

How did COC(=O)c1cc2c(C)[nH]c(C)c2cc(C(=O)OC)c1=O do in these assays?
HT1080-NT tox: -0.1%; TDP1 cell CPT: 7.31µM*; DT40 TDP1 no CPT: 6.51µM*; HT1080 IDH1KD tx: 1.0%; IL1B secr inh: -19.1

Results for COc1cccc(CN(C(=O)COc2ccc(C)cc2)C2CCS(=O)(=O)C2)c1 (centres undefined) ?
HT1080-NT tox: 2.8%; TDP1 cell CPT: -8.0%; DT40 TDP1 no CPT: 17.5%; HT1080 IDH1KD tx: 23.9%; IL1B secr inh: 7.7

How did CC1CCN(c2nc3ccccc3nc2C(C#N)C(=O)OC2CCCCC2)CC1 (centres undefined) do in these assays?
HT1080-NT tox: 7.5%; TDP1 cell CPT: 16.4µM*; DT40 TDP1 no CPT: inconclusive; HT1080 IDH1KD tx: 0.6%; IL1B secr inh: -3.5

How did CC(=O)N1CC(C)Sc2ccc(S(=O)(=O)NCCc3ccccc3)cc21 (centres undefined) do in these assays?
HT1080-NT tox: -11.9%; TDP1 cell CPT: 13µM*; DT40 TDP1 no CPT: 10.3µM*; HT1080 IDH1KD tx: -15.6%; IL1B secr inh: 52.9

How did COC(=O)c1ccc2nc(-c3ccc(Cl)cc3)c(CC3CCCCC3)n2c1 do in these assays?
HT1080-NT tox: 10.8%; TDP1 cell CPT: 8.2µM*; DT40 TDP1 no CPT: 4.11µM*; HT1080 IDH1KD tx: 12.7%; IL1B secr inh: 53.3

How did CCCCC(=O)Nc1cnc(NC(=O)c2cccs2)cc1C do in these assays?
HT1080-NT tox: -1.8%; TDP1 cell CPT: -5.6%; DT40 TDP1 no CPT: 5.9%; HT1080 IDH1KD tx: 3.0%; IL1B secr inh: -8.9

What do the screens show for `COc1cc(Cl)c(C)cc1NC(=O)CSC`?
HT1080-NT tox: 14.2%; TDP1 cell CPT: -1.9%; DT40 TDP1 no CPT: 3.9%; HT1080 IDH1KD tx: 1.6%; IL1B secr inh: 1.0

What do the screens show for `CC(=O)Nc1cccc(Nc2cnccn2)c1`?
HT1080-NT tox: 16.2%; TDP1 cell CPT: -0.7%; DT40 TDP1 no CPT: 0.2%; HT1080 IDH1KD tx: 11.4%; IL1B secr inh: 8.5

What do the screens show for `COc1cccc(/C=N/NC(=O)c2cccc3ccccc23)c1OC`?
HT1080-NT tox: -6.9%; TDP1 cell CPT: inconclusive; DT40 TDP1 no CPT: inconclusive; HT1080 IDH1KD tx: -10.9%; IL1B secr inh: 22.1
